According to PubChem BioAssay (EPA / NIEHS):
“And” between values parts separate entries of the source, which are not always exact repeats. Equal entries are not always repeated. The source holds several records for some structures; these can differ, active in one and inactive in another. The source made the active and inactive calls. The calls were made as follows: active = hit-call score of the fitted dose curve at least 0.9, where 1 is the maximum; inactive = score below 0.9.

Each molecule was assayed on CD69, CD69 (gene 969) (assay: BSK_LPS_CD69: BioMAP Diversity Plus: LPS Assay for CD69 Biomarker Activity (AID 2284303)). Details: primary human HUVEC with PBMC.
Description: BSK_LPS is a cell-based, multiplexed-readout assay that uses umbilical vein endothelium and peripheral blood mononuclear cells, a human vascular primary cell co-culture, with measurements taken at 24 hours after chemical dosing in a 96-well plate.BSK_LPS_CD69 is an assay component measured in the BSK_LPS assay. It measures CD69 antibody related to regulation of gene expression using ELISA technology.Data from the assay component BSK_LPS_CD69 was analyzed at the endpoint, BSK_LPS_CD69, in the positive analysis fitting direction relative to DMSO as the negative control and baseline of activity. Using a type of binding reporter, gain or loss-of-signal activity can be used to understand protein changes. To generalize the intended target to other relatable targets, this assay endpoint is annotated to the 'cytokine' intended target family, where the subfamily is 'inflammatory factor'.
The levels of cell surface (or secreted, indicated by the prefix "s") biomarker endpoints were measured by ELISA. Overt cytotoxicity to cells in confluent adherent cultures (all systems other than the BT system) was assessed by measuring total protein levels using sulforhodamine B (SRB) staining in parallel cultures at the time of biomarker measurements, indicated as SRB endpoints. For proliferation assays for adherent cell types, individual cell types are cultured at sub-confluence and relative cell numbers quantified by SRB staining at time points optimized for each system (48 h: 3C and CASM3C systems; 72 h: BT and HDF3CGF systems; 96 h: SAg system). SRB was performed by staining cells with 0.1% SRB after fixation with 10% TCA and reading wells at 560 nm.Viability and proliferation of PBMC (T cells) was quantified by Alamar Blue reduction for the SAg and BT systems. For PBMC viability (referred to as PBMC Cytotoxicity within the assay endpoint names), cells were plated (75,000/well in a 96-well plate) and then chemical samples added for 1 h before addition of activators, SEB and TSST-1 (20 ng/mL final concentration each). Cells were incubated for 90 h. Then, Alamar Blue (20 uL/well) (Invitrogen, Cat DAL1100) was added for 6 h, and the plates were read with a fluorescence microplate reader at 546/580 nm (excitation/emission). For PBMC proliferation, cells were plated and activated as above but incubated for only 16 h prior to addition of Alamar Blue. Plates were read after 6 h.

| Structure (SMILES) | outcome | AC50 |
| --- | --- | --- |
| CC[N+](CC)(CC(=O)Nc1c(C)cccc1C)Cc1ccccc1 (tested in a mixture with another compound) | inactive |  |
| COc1ccc(C(=O)c2ccccc2O)c(O)c1 | inactive |  |
| CCC[Si](OC(C)=O)(OC(C)=O)OC(C)=O | inactive | 327 nM (active) |
| O=[N+]([O-])c1cc(S(=O)(=O)Nc2ccccc2)ccc1Nc1ccccc1 |  | 13.2 µM (active) and 10.7 µM (active) |
| CN(C)Cc1cc(C(C)(C)C)c(O)c(C(C)(C)C)c1 |  | 20 µM (active) and 23.1 µM (active) |
| CC(C)C1OCCN1CCOC(=O)NCCCCCCNC(=O)OCCN1CCOC1C(C)C (stereo not drawn) | inactive |  |
| Cc1c(C(N)=O)cc([N+](=O)[O-])cc1[N+](=O)[O-] | inactive |  |
| OC(C(F)(F)F)(C(F)(F)F)C(O)(C(F)(F)F)C(F)(F)F |  | 12.9 µM (active) and 9.36 µM (active) |
| C1CN(CCOCCN2CCOCC2)CCO1 | inactive |  |
| CCCCC(CC)COC(=O)C=Cc1ccc(OC)cc1 (stereo not drawn) |  | 15.4 µM (active) and 23.4 µM (active) |
| COc1ccccc1Oc1c(NS(=O)(=O)c2ccc(C(C)(C)C)cc2)nc(-c2ncccn2)nc1OCCO | inactive |  |
| COc1cc(CNC(=O)CCCC/C=C/C(C)C)ccc1O | inactive |  |
